# Only some compounds are listed: those with a hit (about 19% of all), similar ones and a draw of the others.
# KB-V1 cytotox: KB-V1 MDR subline cytotoxicity. KB-V1 MDR cells viability, CellTiter-Glo, 72 h. Potency, µM (highest dose often 46.1 µM), actives largely listed as cytotoxic. 400,000 tested, 3.4% active. AID 1347076; note: nearly all actives have a fitted effect of over 60% in size
#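 Readout: CellTiter-Glo luminescence, 10 min after addition. Cells: KB-V1 MDR subline, 72 h at 37 degrees C with compound. Analysis: corrected, normalized data fitted to concentration-effect curves.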
# HT1080-NT tox: kills 2HG-producing HT-1080-NT fibrosarcoma cells | HT-1080-NT fibrosarcoma viability, CellTiter-Glo ATP luminescence, 48 h | Potency, µM (highest dose often 46.1 µM), without a hit: at the top dose activity, negative = less viability, most hits filed as cytotoxic | 360,000 tested, 1.6% active;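 note: NT is the 2HG producing partner of a matched IDH1 knockdown line; 0% = DMSO-treated cells and -100% = media-only wells without cells; nearly all actives have a fitted effect of over 55% in size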
#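 Fibrosarcoma NT cells, 750 per well in 5% FBS RPMI, were exposed to compound for 48 hours. Viability: CellTiter-Glo luminescence.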
# HT1080 IDH1KD tx: toxicity to HT-1080 IDH1 knockdown cells (counter line); 360,000 tested, 2% active; HT-1080 IDH1 knockdown viability, ATP luminescence, 48 h; Potency, µM (series often up to 46.1 µM), for the others: at the highest dose activity, negative = toxicity, hits mostly cytotoxic;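 note: 0% = DMSO wells and -100% = cell-free medium wells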
#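 Using the IDH1-knockdown HT-1080 line run in the same batch and compound series as the NT line, viability after 48 h at 37 °C was determined by CellTiter-Glo luminescence and expressed as % activity.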
# DT40 TDP1 no CPT: qHTS for Inhibitors of human tyrosyl-DNA phosphodiesterase 1 (TDP1): qHTS in cells in absence of CPT; Potency, µM (titrated, usually from 46.2 µM), without a hit: top-dose activity change, negative = growth inhibition, most hits filed as inhibitors; AID 686978, 2013; DT40 Tdp1-/- hTDP1 cells, no CPT, ATP luminescence, 48 h; 420,000 tested, 15% active; note: nearly all actives have a fitted effect of over 55% in size
#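 Stably hTDP1-transfected Tdp1-null chicken DT40 cells were treated with library compounds minus camptothecin and grown for at least 48 hr at 37 °C, after which cellular ATP was quantified by luminescence.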
# KB-3-1 tox: KB-3-1 parental cell cytotoxicity; KB-3-1 viability, CellTiter-Glo ATP luminescence, 72 h; Potency, µM (doses to about 46.1 µM), hits mostly cytotoxic; 400,000 tested, 1.4% active; note: nearly all actives have a fitted effect of over 60% in size
#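 Luminescent ATP read-out (CellTiter-Glo) measures survival of drug-naive KB-3-1 cells after 72 h compound exposure at 37 °C. Titration series was screened from lowest to highest concentration, with DMSO vehicle plates as background controls.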
# DT40 TDP1 CPT: growth inhibition of DT40 Tdp1-/-;hTDP1 cells with camptothecin (screen for TDP1 inhibitors). 420,000 tested, 12% active. Potency, µM (titrated, usually from 46.2 µM), for inactives: top-dose activity change, negative = growth inhibition, hits mostly inhibitors. AID 686979. chicken DT40 Tdp1-/-;hTDP1 cells + 20 nM CPT, ATP luminescence, 48 h; note: nearly all actives have a fitted effect of over 55% in size
#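 Chicken DT40 Tdp1-/- cells complemented with human TDP1, 400 cells/well, exposed to compounds plus 20 nM camptothecin for at least 48 h at 37 C; viability read as ATP content by CellTiter-Glo luminescence.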
# Starred values were filed as active, the others as inactive; i = inactive; ? = inconclusive; . = no result given; ! = not confirmed by another sample; [ ] = remark or other dose. Calls come from the whole dose curve; as a rule, active = well fitted curve in the direction sought with a large enough effect; inconclusive = small, poorly fitted or top-dose-only effect, or another doubt; inactive = no such curve, though single readings can be large; an effect the other way counts as inactive or inconclusive. Unless noted, % is set by controls: 0 for no effect and ±100 for the full control effect; potency is the fitted concentration of half-maximal effect.
SMILES,KB-V1 cytotox,HT1080-NT tox,HT1080 IDH1KD tx,DT40 TDP1 no CPT,KB-3-1 tox,DT40 TDP1 CPT
O=S(=O)(c1ccc2c(Cl)cccc2c1)N1CCN(c2nc(-c3cccs3)nc3ccccc23)CC1,.,24.3%,7.2%,-9.8%,.,-3.1%
N#CC(c1nc2ccccc2nc1N1CCCC1)S(=O)(=O)c1ccccc1 (stereo not given),20.6µM*,5.1%,12.8%,-24.2%,?,-0.9%
CCCCCCN(C(=O)CCCN1C(=O)NC(c2ccc([N+](=O)[O-])cc2)C(C(=O)OCc2ccccc2)=C1C)C(C)C(=O)NCCCC (stereo not given),i,-1.8%,-7.0%,9.2µM*,i,11.6µM*
N#Cc1ccccc1NC(=O)CSc1nnc(-c2ccccc2)n1-c1ccccc1,14.6µM*,-1.5%,-9.4%,?,?,23.1µM*
O=C(COC(=O)c1cc[n+]([O-])cc1)Nc1ccc([N+](=O)[O-])cc1Cl,i,-0.8%,19.1%,-12.6%,i,-16.4%
CCc1ccc(NC(=O)c2ccc(OC)c([N+](=O)[O-])c2)cc1,14.6µM*,21.4%,9.9%,0.8%,i,3.1%
CCOc1ccccc1N(C)C(=O)Cn1nc(Cc2ccncc2)c2ccccc2c1=O,.,.,.,?,.,-17.1%
COC(=O)[C@@]1(Sc2ccc(C)cc2)CC(=O)N[C@@H]1c1ccccc1,i,13.9%,2.5%,-23.3%,i,6.4%
CCN(CC(=O)Nc1ccccc1SC)Cc1nc2ccccc2c(=O)[nH]1,i,-0.4%,-7.5%,2.06µM*,i,0.651µM*
Cc1ccc(Nc2ccc(N3CCN(C(=O)c4ccc([N+](=O)[O-])cc4)CC3)nn2)cc1,.,.,.,23.1µM*,.,?
O=C(Nc1cccc(Cl)c1)OCCOC(=O)Nc1cccc(Cl)c1,i,?,23.1µM*,20.6µM*,i,?
Cc1cccc(C(=O)NC(=O)Nc2ccc(-c3cc(C(F)(F)F)nn3-c3ccccc3)cc2)c1,i,.,.,?,i,-15.0%
CCOC(=O)c1c(NC(=O)CN2C(=O)NC3(CCC(C)CC3)C2=O)sc(C)c1-c1ccc(C)cc1 (stereo not given),i,-5.1%,-0.4%,18.4µM*,i,20.6µM*
CCSc1nnc(NC(=O)CSc2nccn2-c2cccc(C)c2C)s1,20.6µM*,-1.2%,-2.9%,?,i,?
C[C@@H]1CCCCO[C@H](CN(C)Cc2ccc(Cl)c(Cl)c2)[C@H](C)CN([C@@H](C)CO)C(=O)c2cc(NC(=O)Nc3ccc(F)cc3)ccc2O1,i,-28.5%,?,5.8µM*,?,9.2µM*
N#Cc1cn(CC(=O)N2CCCC2)c2ccccc12,i,12.5%,19.0%,2.4%,i,-0.6%
CC(C)CNC(=O)c1cccc(NC(=O)c2ccco2)c1,i,1.3%,23.8%,-6.6%,i,-9.3%
COc1cc(NC(=O)c2cnc(N)o2)cc(C(=O)Nc2cccc(C(F)(F)F)c2)c1,i,-15.9%,-18.7%,13µM*!,?,20.6µM*!
Cc1cccc(Nc2ccc(S(=O)(=O)N3CCOCC3)cc2[N+](=O)[O-])c1,i,-0.6%[9.24 µM],-10.7%,-24.8%,i,?
Cc1c(O)c(CN(C)C)cc2c1oc(=O)c1ccccc12,?,2.8%,8.9%,?,i,-0.3%
CCOC(=O)c1c(NC(=O)c2ccc(N3C(=O)C4C5C=CC(C5)C4C3=O)cc2)sc2c1CCCC2 (stereo not given),16.4µM*,5.4%,11.1%,23.1µM*,i,?
CC(N)c1csc(Nc2nncc3ccccc23)n1 (stereo not given),i,?,18.4µM*,?,i,?
Cc1ccc(C)c(SCC(=O)Nc2ccc(C)c(S(=O)(=O)N3CCOCC3)c2)c1,?,-1.0%,-6.9%,13µM*,?,23.1µM*
O=C(NCCN1CCOCC1)c1ccc(Cl)c(Cl)c1,i,16.6%,28.0%,4.4%,i,23.6%
COc1cc2c(cc1OC)[C@@H]1Cc3cc4c(cc3[C@H](C2)N1C)OCO4,i,-10.1%,5.7%,-19.3%,i,3.6%
SMILES,KB-V1 cytotox,HT1080-NT tox,HT1080 IDH1KD tx,DT40 TDP1 no CPT,KB-3-1 tox,DT40 TDP1 CPT
CCCCCCc1cc2cc(C(=O)OCC)c(=O)oc2cc1O,i,2.4%,-10.8%,-19.7%,i,-20.9%
CNC(=S)Nc1cccc(-c2cnc3ccccc3n2)c1,?,-7.9%,-20.5%,?,?,?
CCOCCn1ccc2c(OCC(=O)Nc3ccc(OC)c(OC)c3)cccc2c1=O,?,-20.7%,-1.8%,10.3µM*,i,14.6µM*
Cc1cccc(-n2ccnc2SCC(=O)Nc2cc(C)on2)c1,i,17.9%,15.1%,?,i,?
CC1CCCC(NC(=O)NC(=O)COC(=O)C2=NN(c3ccccc3)C(=O)CC2)C1C (stereo not given),i,2.4%,1.4%,6.4%,i,-2.3%
CCOC(=O)N1CCC(NC(=O)c2ccc3c(c2)N(Cc2ccc(Cl)cc2)C(=O)c2ccccc2S3=O)CC1 (stereo not given),i,.,.,23.1µM*,?,?
COc1ccccc1NC(=O)COC(=O)c1c(NC(C)=O)sc(C)c1C,?,-15.0%,-16.0%,16.4µM*,i,?
CC1(C)C2CCC1(C)C(OCC[N+](C)(C)CC(=O)OC1CCCCC1)C2 (stereo not given),i,?,?,0.651µM*,?,1.16µM*
CCC1(C2CCN(C(=O)c3ccccc3C)CC2)NC(=O)N(CCc2scnc2C)C1=O (stereo not given),.,.,.,3.9%,.,15.2%[9.04 µM]
COc1ccc(NC(=O)N2CCCC2C(=O)NCc2ccc(F)cc2)cc1 (stereo not given),i,-4.9%,1.2%,-29.2%,i,-1.6%
O=C(Cc1ccccc1)Nc1ncnc2c1C(c1ccccc1)c1c(ccc3ccccc13)O2 (stereo not given),18.4µM*,.,.,.,?,.
O=C(COc1ccccc1[N+](=O)[O-])Nc1cccc(Cl)c1N1CCOCC1,.,-13.6%,?,14.6µM*,.,16.4µM*
Cc1c(S(=O)(=O)Nc2cccc3ccccc23)c(=O)n(C)c(=O)n1C,i,0.3%,0.8%,2.9%,i,-8.1%
Cc1nn(C)c(C)c1/C=N/N=C1\CCC2C3CCc4cc(O)ccc4C3CCC12C (stereo not given),i,-1.9%,-2.9%,11.6µM*,i,?
